Results filed as inconclusive are left out. A call without a number means that no potency is given here. Active and inactive are the calls of the source. Calls come from the whole dose curve; as a rule, active = well fitted inhibition curve with a large enough effect; inconclusive = small, poorly fitted or top-dose-only effect; inactive = flat fitted curve, though single readings scatter.
Tests used:
Assay in all cases: qHTS profiling for inhibitors of Plasmodium falciparum proliferation (AID 504749); note: nearly all actives have a fitted effect of over 60% in size
Conditions in all cases: P. falciparum in erythrocytes, SYBR Green DNA, 72 h; series mostly up to 28.7 µM
C2A = system: C2A
In short: (§1)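 Three-day growth assay of blood-stage parasites in erythrocytes (0.3% parasitemia, 2.5% hematocrit) at 37 C, 5% CO2, quantified by SYBR Green DNA staining after overnight detergent lysis.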

CP185 = system: CP185
In short: as §1

CP191 = system: CP191
In short: as §1

CP192 = system: CP192
In short: as §1

CP194 = system: CP194
In short: as §1

CP201 = system: CP201
In short: as §1

CP211 = system: CP211
In short: as §1

CP215 = system: CP215
In short: as §1

CP217 = system: CP217
In short: as §1

CP203 = system: CP203
In short: as §1
Potency is the fitted concentration of half-maximal effect.

NC(=NCCCCCCN=C(N)/N=C(\N)Nc1ccc(Cl)cc1)/N=C(\N)Nc1ccc(Cl)cc1
Potency (C2A): 2240 nM (active)
Potency (CP185): 1780 nM (active)
Potency (CP191): 1120 nM (active)
Potency (CP192): 1690 nM (active)
Potency (CP194): 1510 nM (active)
Potency (CP201): 3790 nM (active)
Potency (CP211): 1510 nM (active)
Potency (CP215): 1900 nM (active)
Potency (CP217): 2000 nM (active)

C[N+]1(CCCCC[N+]2(C)CCCC2)CCCC1
Potency (C2A): inactive
Potency (CP185): inactive
Potency (CP191): inactive
Potency (CP192): inactive
Potency (CP194): inactive
Potency (CP201): inactive
Potency (CP211): inactive
Potency (CP215): inactive
Potency (CP217): inactive

C[C@H]1C[C@H]2[C@@H]3CCC4=CC(=O)C=C[C@]4(C)[C@@]3(Cl)[C@@H](O)C[C@]2(C)[C@@]1(O)C(=O)CO
Potency (C2A): inactive
Potency (CP185): inactive
Potency (CP191): inactive
Potency (CP192): inactive
Potency (CP194): inactive
Potency (CP201): inactive
Potency (CP211): inactive
Potency (CP215): inactive
Potency (CP217): inactive

CN1CCC[C@@H]1c1cccnc1
Potency (C2A): inactive
Potency (CP185): inactive
Potency (CP191): inactive
Potency (CP192): inactive
Potency (CP194): inactive
Potency (CP201): inactive
Potency (CP211): inactive
Potency (CP215): inactive
Potency (CP217): inactive

O=C(O)CCCCC(=O)O
Potency (C2A): inactive
Potency (CP185): inactive
Potency (CP191): inactive
Potency (CP192): inactive
Potency (CP194): inactive
Potency (CP201): inactive
Potency (CP211): inactive
Potency (CP215): inactive
Potency (CP217): inactive

COc1cc(OC)cc(OC)c1
Potency (C2A): inactive
Potency (CP185): inactive
Potency (CP191): inactive
Potency (CP192): inactive
Potency (CP194): inactive
Potency (CP201): inactive
Potency (CP211): inactive
Potency (CP215): inactive
Potency (CP217): inactive

Cc1c(C(C)C)c(=O)n(-c2ccccc2)n1C
Potency (C2A): inactive
Potency (CP185): inactive
Potency (CP191): inactive
Potency (CP192): inactive
Potency (CP194): inactive
Potency (CP201): inactive
Potency (CP211): inactive
Potency (CP215): inactive
Potency (CP217): inactive

CCCCCCCCCCCCCCCCOP(=O)([O-])OCC[N+](C)(C)C
Potency (C2A): inactive
Potency (CP185): inactive
Potency (CP191): inactive
Potency (CP192): inactive
Potency (CP194): inactive
Potency (CP201): inactive
Potency (CP211): inactive
Potency (CP215): inactive
Potency (CP217): inactive

CCCCC(CC)CN=C(N)NC(N)=NCCCCCCN=C(N)NC(N)=NCC(CC)CCCC (stereo unspecified)
Potency (C2A): 2240 nM (active)
Potency (CP185): 1410 nM (active)
Potency (CP191): 1000 nM (active)
Potency (CP192): 3790 nM (active)
Potency (CP194): 1510 nM (active)
Potency (CP201): 1690 nM (active)
Potency (CP211): 1510 nM (active)
Potency (CP215): 1690 nM (active)
Potency (CP217): 3160 nM (active)

COC(=O)[C@@H]1CC2=CC(=O)CC[C@]2(C)[C@@]23O[C@@H]2C[C@@]2(C)[C@@H](CC[C@@]24CCC(=O)O4)[C@H]13
Potency (C2A): inactive
Potency (CP185): inactive
Potency (CP191): inactive
Potency (CP192): inactive
Potency (CP194): inactive
Potency (CP201): inactive
Potency (CP211): inactive
Potency (CP215): inactive
Potency (CP217): inactive

O=C(OCCOCCO)c1ccccc1Nc1cccc(C(F)(F)F)c1
Potency (C2A): inactive
Potency (CP185): inactive
Potency (CP191): inactive
Potency (CP192): inactive
Potency (CP194): inactive
Potency (CP201): inactive
Potency (CP211): inactive
Potency (CP215): inactive
Potency (CP217): inactive

Cc1ccnc(NS(=O)(=O)c2ccc(N)cc2)n1
Potency (C2A): inactive
Potency (CP185): inactive
Potency (CP191): inactive
Potency (CP192): inactive
Potency (CP194): inactive
Potency (CP201): inactive
Potency (CP211): inactive
Potency (CP217): inactive

COCc1c(C(C)C)nc(C(C)C)c(/C=C/[C@@H](O)C[C@@H](O)CC(=O)O)c1-c1ccc(F)cc1
Potency (C2A): inactive
Potency (CP185): inactive
Potency (CP191): inactive
Potency (CP192): inactive
Potency (CP194): inactive
Potency (CP201): inactive
Potency (CP211): inactive
Potency (CP217): inactive

Oc1ccc(Cl)cc1Sc1cc(Cl)ccc1O
Potency (C2A): inactive
Potency (CP185): inactive
Potency (CP191): inactive
Potency (CP192): inactive
Potency (CP201): inactive
Potency (CP211): inactive

Cc1cccc(C)c1NC(=O)CN1CCN(CCCC(c2ccc(F)cc2)c2ccc(F)cc2)CC1
Potency (C2A): inactive
Potency (CP185): inactive
Potency (CP191): inactive
Potency (CP192): inactive
Potency (CP201): inactive
Potency (CP211): inactive
Potency (CP215): inactive

CC(C)COC(=O)c1ccc(N)cc1
Potency (C2A): inactive
Potency (CP185): inactive
Potency (CP191): inactive
Potency (CP192): inactive
Potency (CP194): inactive
Potency (CP211): inactive
Potency (CP215): inactive
Potency (CP217): inactive

Oc1ccc(Cl)c2cccnc12
Potency (C2A): inactive
Potency (CP185): inactive
Potency (CP192): inactive
Potency (CP194): inactive
Potency (CP201): inactive
Potency (CP203): inactive
Potency (CP211): inactive
Potency (CP215): inactive
Potency (CP217): inactive

COc1ccc(CN2CCN(C(c3ccc(F)cc3)c3ccc(F)cc3)CC2)c(OC)c1OC
Potency (C2A): 12600 nM (active)
Potency (CP185): 10000 nM (active)
Potency (CP191): 7940 nM (active)
Potency (CP194): 15100 nM (active)
Potency (CP201): 15100 nM (active)
Potency (CP211): 16900 nM (active)
Potency (CP217): 11200 nM (active)

CCOC(=O)c1cccc(N)c1
Potency (C2A): inactive
Potency (CP185): inactive
Potency (CP191): inactive
Potency (CP217): inactive

CC(C)(C)CC(C)(C)c1ccc(O)c(Cc2ccc(Cl)cc2Cl)c1
Potency (C2A): 2820 nM (active)
Potency (CP185): 3160 nM (active)
Potency (CP191): 1000 nM (active)
Potency (CP192): 3790 nM (active)
Potency (CP203): 1690 nM (active)
Potency (CP211): 1510 nM (active)
Potency (CP215): 1690 nM (active)
Potency (CP217): 2820 nM (active)

NC(=O)C(=O)N/N=C/c1ccc([N+](=O)[O-])o1
Potency (C2A): inactive
Potency (CP185): inactive
Potency (CP191): inactive
Potency (CP217): inactive

CN(C(=O)CN(CCO)CC(=O)N(C)C(C)(C)Cc1ccccc1)C(C)(C)Cc1ccccc1
Potency (C2A): inactive
Potency (CP185): inactive
Potency (CP191): inactive
Potency (CP192): inactive
Potency (CP201): inactive
Potency (CP211): inactive
Potency (CP215): inactive

Oc1c(I)cc(Cl)c2cccnc12
Potency (C2A): 11200 nM (active)
Potency (CP185): 11200 nM (active)
Potency (CP191): 11200 nM (active)
Potency (CP194): inactive
Potency (CP201): inactive
Potency (CP211): inactive
Potency (CP217): 8910 nM (active)

C#C[C@]1(O)CC[C@H]2[C@@H]3CCc4cc(OC5CCCC5)ccc4[C@H]3CC[C@@]21C
Potency (C2A): inactive
Potency (CP185): inactive
Potency (CP192): inactive
Potency (CP194): inactive
Potency (CP201): inactive
Potency (CP203): inactive
Potency (CP211): inactive
Potency (CP215): inactive
Potency (CP217): inactive

CC(=O)c1ccc2c(c1)N(CCCN1CCC(CCO)CC1)c1ccccc1S2
Potency (C2A): inactive
Potency (CP185): inactive
Potency (CP191): inactive
Potency (CP192): inactive
Potency (CP201): inactive
Potency (CP211): inactive
Potency (CP217): inactive

O=C1OC(c2ccc(O)cc2)(c2ccc(O)cc2)c2ccccc21
Potency (C2A): inactive
Potency (CP185): inactive
Potency (CP191): inactive
Potency (CP194): inactive
Potency (CP201): inactive
Potency (CP203): inactive
Potency (CP211): inactive
Potency (CP215): inactive
Potency (CP217): inactive

CC[N+](CC)(CCNC(=O)C(=O)NCC[N+](CC)(CC)Cc1ccccc1Cl)Cc1ccccc1Cl
Potency (C2A): 10000 nM (active)
Potency (CP185): 1580 nM (active)
Potency (CP191): 4470 nM (active)
Potency (CP194): 2390 nM (active)
Potency (CP201): 4780 nM (active)
Potency (CP203): 1350 nM (active)
Potency (CP211): 1070 nM (active)
Potency (CP215): 3790 nM (active)
Potency (CP217): 7940 nM (active)

C[C@@H]1C[C@H]2[C@@H]3CCC4=CC(=O)C=C[C@]4(C)[C@@]3(F)[C@@H](O)C[C@]2(C)[C@H]1C(=O)CO
Potency (C2A): inactive
Potency (CP185): inactive
Potency (CP191): inactive
Potency (CP194): inactive
Potency (CP201): inactive
Potency (CP211): inactive
Potency (CP215): inactive
Potency (CP217): inactive

CC(O)C(=O)O (stereo unspecified)
Potency (C2A): inactive
Potency (CP185): inactive
Potency (CP191): inactive
Potency (CP192): inactive
Potency (CP194): inactive
Potency (CP201): inactive
Potency (CP211): inactive
Potency (CP217): inactive

Cc1ccc(C(=O)C(C)CN2CCCCC2)cc1 (stereo unspecified)
Potency (C2A): inactive
Potency (CP185): inactive
Potency (CP192): inactive
Potency (CP194): inactive
Potency (CP201): inactive
Potency (CP203): inactive
Potency (CP211): inactive
Potency (CP215): inactive
Potency (CP217): inactive

— PubChem BioAssay (NCATS)
